Tb PYK inh: T. brucei pyruvate kinase inhibition. TbPYK enzyme, Kinase-Glo Plus ATP luminescence, 45 min. Potency, µM (doses to about 76.8 µM), for the others: top-dose activity, negative = inhibition, most hits filed as inhibitors. 410,000 compounds, 0.12% hits. AID 624173; further: on the % scale 0 is the no-effect control and ±100 the full control effect; nearly all actives have a fitted effect of over 50% in size
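TbPYK + substrate in 50 mM TEA pH 7.2, 100 mM KCl, 10 mM MgCl2, 0.05% BSA, 0.01% Tween-20; cpd pinned; ADP 130 uM final; 45 min RT; Kinase-Glo Plus 10 min; luminescence endpoint.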
SARS PLP yeast: SARS-CoV PLP inhibition in yeast. Potency, µM (doses to about 32.9 µM), without a hit: at the top dose activity, positive = growth rescue, hits mostly activators. AID 485353. 330,000 compounds, 0.19% hits. S. cerevisiae expressing SARS-CoV PLpro, growth rescue; calls by dose curve; further: 0% is about no effect; nearly all actives have a fitted effect of over 55% in size
AmpC no deterg: AmpC beta-lactamase inhibition without detergent | P00811 | AmpC nitrocefin hydrolysis, absorbance 480 nm, 0.0001% Triton | Potency, µM (series often up to 57.1 µM), for inactives: at the top dose activity change, negative = inhibition, hits mostly inhibitors | 330,000 compounds, 0.52% hits | AID 485341;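 further: plate controls were no compound for no effect and no enzyme for full effect; nearly all actives have a fitted effect of over 20% in size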
Target sequence (P00811 whole entry, looked up): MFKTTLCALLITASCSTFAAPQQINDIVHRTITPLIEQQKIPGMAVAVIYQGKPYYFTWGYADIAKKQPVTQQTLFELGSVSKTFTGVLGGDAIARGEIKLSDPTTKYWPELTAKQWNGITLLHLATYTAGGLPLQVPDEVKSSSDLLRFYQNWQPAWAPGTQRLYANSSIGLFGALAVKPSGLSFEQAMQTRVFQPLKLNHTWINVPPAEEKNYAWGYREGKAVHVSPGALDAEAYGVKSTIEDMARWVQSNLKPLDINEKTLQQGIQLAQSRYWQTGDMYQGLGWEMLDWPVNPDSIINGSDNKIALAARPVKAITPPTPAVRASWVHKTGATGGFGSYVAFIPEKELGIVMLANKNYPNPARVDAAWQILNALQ
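20 mM phosphate pH 7.0 + 0.01% (detergent screen) or 0.0001% Triton X-100; 5.3 nM AmpC reagent; cpd preinc 15 min RT; nitrocefin (800 uM stock) to start; A480 q20 s × 4 min; Activity was normalised to no-enzyme and no-compound control wells.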
RE007 growth inh: less growth of the S. pombe RE007 Vpr strain; 360,000 compounds, 0.21% hits; S. pombe RE007 Vpr strain, BacTiter-Glo ATP luminescence, 24 h; Potency, µM (top dose mostly 92.2 µM), for inactives: at the top dose activity change, negative = less growth, most hits filed as inhibitors; active means well fitted falling curve with a large enough effect; inconclusive means small, poorly fitted or top-dose-only effect; inactive means no such curve, though single readings can be large or run the other way; further: on the % scale 0 is the no-effect control and ±100 the full control effect; nearly all actives have a fitted effect of over 50% in size
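Fission yeast strain RE007, carrying one chromosomally integrated HIV-1 vpr copy, was seeded at OD 0.01 in PMG+AL medium with 23 nL pinned compound. After 24 h at 30 °C and 99% humidity, viability was read by BacTiter-Glo luminescence.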
Sm TGR inh: S. mansoni TGR enzyme inhibition. Q962Y6. purified TGR, DTNB reduction, TNB absorbance 405 nm. Potency, µM (highest dose often 114 µM), inactives show at the highest dose activity change, negative = inhibition, most hits filed as inhibitors. 360,000 compounds, 3% hits. AID 485364; further: on the % scale 0 is the no-effect control and ±100 the full control effect; nearly all actives have a fitted effect of over 60% in size
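Kinetic colorimetric format: TGR-catalysed, NADPH-driven DTNB reduction monitored via TNB absorbance. Enzyme dispensed at 20 nM; compound exposure 15 min at room temperature before reaction start.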
AmpC detergent: AmpC beta-lactamase inhibition with detergent present | AmpC hydrolysis of nitrocefin, absorbance 480 nm, 0.01% Triton | Potency, µM (titrated, usually from 114 µM), for inactives: at the top dose activity change, negative = inhibition, hits mostly inhibitors | 370,000 compounds, 0.041% hits;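 further: 0% = no-compound wells and -100% = no-enzyme wells; nearly all actives have a fitted effect of over 25% in size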
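20 mM phosphate pH 7.0 + 0.01% (detergent screen) or 0.0001% Triton X-100; 5.3 nM AmpC reagent; cpd preinc 15 min RT; nitrocefin (800 uM stock) to start; A480 q20 s × 4 min; Activity was normalised to no-enzyme and no-compound control wells.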
Active calls of the source: *; ? = inconclusive; . = not tested or not shown; [ ] = another dose, or the depositor's remark. Only some compounds are listed: those with a hit (about 3.3% of all), similar ones and a draw of the others. Unless noted, the call rests on the fitted dose curve; in most records, active means well fitted curve in the direction sought with a large enough effect; inconclusive means small, poorly fitted or top-dose-only effect, or another doubt; inactive means no such curve, though single readings can be large; an effect the other way counts as inactive or inconclusive. Potency means the concentration at half of the fitted maximal effect.

SMILES	Tb PYK inh	SARS PLP yeast	AmpC no deterg	RE007 growth inh	Sm TGR inh	AmpC detergent
Cc1ccc(CNC(=O)c2cc(Sc3ccc(F)cc3F)nc3ccccc23)cc1	0.8%	.	.	.	3.6%	5.0%
O=C(c1nc2ccc(Cl)cn2c1CN1CCC(CO)CC1)N1CCc2ccccc2C1	12.8%	0.8%	-9.2%	-3.2%	7.1%	-8.0%
CN(Cc1cnccn1)Cc1c(C(=O)N2CCc3ccccc3C2)nc2ccc(Cl)cn12	1.2%	-0.4%	84.1%	-12.5%	-20.4%[57.1 µM]	-1.8%
CCC(=O)OC1[C@@H](N2CCCCC2)C[C@H]2[C@@H]3CC[C@H]4C[C@H](OC(C)=O)[C@@H](N5CCCCC5)C[C@]4(C)[C@H]3CC[C@]12C (stereo not given in full)	0.0%	.	.	.	.	.
CCOC(=O)C(C)n1nc(C)c2sc3ccccc3c2c1=O (stereo not given)	-4.7%	9.5%	3.2%	4.5%	39.8µM*	0.2%
COC(=O)CNC(=O)Cn1ccc2ccccc2c1=O	-7.3%	14.4%	-5.3%	-1.1%	3.7%	0.5%
O=C(O)CSCC(=O)NC1CCSC1=O (stereo not given)	1.1%	.	.	.	.	.
COc1cc(CNc2cccc(F)c2)cc(Br)c1O	0.1%	6.1%	-28.1%	-11.7%	12.6µM*	-4.8%
O=C(COC(=O)c1ncc(Cl)c(Cl)c1Cl)Nc1ccc(Cl)cn1	-4.5%	1.5%	-33.9%	-14.1%	39.8µM*	-9.6%
NNC(=O)c1ccc(-c2cccc([N+](=O)[O-])c2)o1	0.8%	-0.7%	-37.5%	7.4%	-11.8%	-8.5%
COc1ccccc1NC(=O)c1c(NCc2sccc2C)sc2c1CCCCC2	-11.5%	.	.	.	11.2µM*	-2.4%
COc1ccc2[nH]cc(C(=O)CN3CC(C)CC(C)C3)c2c1 (stereo not given)	2.0%	-3.8%	-16.1%	-0.9%	-29.6%	2.9%
N#Cc1c(NC(=S)NC(=O)c2ccccc2)sc2c1CCC2	-12.4%	2.0%	-11.7%	-2.2%	3.98µM*	-11.9%
Cc1ccc2nsnc2c1NC(=S)NC(=O)c1ccco1	-3.9%	1.1%	-11.8%	-19.8%	44.7µM*	-0.1%
COCCOC(=O)C1=C(C)NC(=O)NC1c1ccc(-c2cc(Cl)ccc2Cl)o1 (stereo not given)	-3.8%	-0.4%	4.4%	-6.3%	17.8µM*	-6.7%
CCN(CC(=O)Nc1c(C(=O)OC)[nH]c2ccc(C)cc12)c1ccc2c(c1)OCO2	4.8%	20.3%	9.4%	4.5%	50.1µM*	-13.3%
CCOc1ccccc1NC(=O)c1c(NCc2sccc2C)sc2c1CCCCC2	-24.2%	.	.	.	39.8µM*	0.3%
CCCN1C(=O)SC(CC(=O)Nc2ccc(Br)cc2)C1=O (stereo not given)	3.7%	-18.6%	-21.3%	7.0%	-18.1%	?
CCn1c2ccccc2c2cc(NC(=O)CSc3nnc(C4CC4)n3Cc3ccco3)ccc21	-10.1%	-4.3%	62.5%	4.3%	7.94µM*	-5.5%
CCOC(=O)N1CCN(c2cc(C)c(C(C)=O)cc2F)CC1	0.3%	1.2%	-1.1%	24.4%	17.8%[11.4 µM]	-8.5%
COc1cccc(C(=O)Nc2cccc(NC(=O)c3ccc(Cl)cc3Cl)c2)c1	-1.8%	.	.	.	-1.9%	6.4%
O=C1N=C(N2CCCC2C(=O)O)S/C1=C\c1ccco1 (stereo not given)	?	-3.2%	4.7%	23.1%	7.08µM*	-1.3%
